Compound activity as filed in PubChem BioAssay.
Shiga inhibitor: blocks Shiga toxin action in Vero cells; Vero cells, Shiga toxin protein synthesis inhibition reporter; AID 2315; actives 9.2% (n = 290,000); inhibition, % at 38.7 µM; in the data active means inhibition mostly above about 28%, no sharp cut-off; inactive means mostly below about 43%
Cycloheximide cs: counter-screen hit for Shiga toxin inhibitors, cycloheximide | cell reporter, cycloheximide protein synthesis inhibition counterscreen | max response, % | actives 12% (n = 300,000); in the data active means max response mostly above about 13%, no sharp cut-off; inactive means mostly below about 14%; further: read at 38.3 µM for the half of the compounds with a filed dose
Pf growth 48h: P. falciparum growth inhibition at 48 hours (one generation). Potency, µM (highest dose often 28.7 µM), most hits filed as inhibitors. P. falciparum luciferase growth in erythrocytes, 48 h. actives 5.9% (n = 310,000)
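In quantitative HTS format, infected erythrocytes bearing luciferase-reporter parasites were treated for a single generation at 37 C. Luminescence after adding detection reagent served as the growth measure.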
HCMV inh: blocks human cytomegalovirus replication | HFF cells, HCMV-luciferase reporter, 72 h; hits give low values | activity change, negative = inhibition, % at 57.5 µM | actives 4.5% (n = 410,000); in the data active means activity change below about -60%; inconclusive means no clear call, values can overlap the other calls; inactive means above about -39%
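Inhibition of viral replication was scored as loss of reporter luminescence in HFFs infected with HCMV-luciferase (MOI 1 PFU/cell) for 72 h; compounds tested at 2 doses, normalized to buffer and Salinomycin controls.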
Pf growth 96h: inhibits malaria parasite growth, 96 h | actives 6.9% (n = 320,000) | Potency, µM (titrated, usually from 28.7 µM), usual class: inhibitors | P. falciparum luciferase reporter growth, 96 h
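P. falciparum expressing integrated firefly luciferase grown in erythrocytes (2% hematocrit, 0.05% parasitemia final) with compounds for 96 hours at 37 C, 5% CO2. Growth inhibition read as loss of luminescence after adding luciferase detection reagent.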
Hits are given with their value; n = inactive; u = inconclusive; x = not tested or not shown; + = active, no number; ! = a repeat was not active. In the library only some 20% were active in any assay of this set; here they are far more common. Unless noted, the call rests on the fitted dose curve; in most records, active means well fitted inhibition curve with a large enough effect; inconclusive means small, poorly fitted or top-dose-only effect, or another doubt; inactive means no such curve, though single readings can be large or run the other way.

SMILES | Shiga inhibitor | Cycloheximide cs | Pf growth 48h | HCMV inh | Pf growth 96h
Cc1cccc(NC(=S)Nc2cccc(C)n2)n1 | n | n | u | n | 13µM
COc1ccc(-c2c(-c3ccc(OCC(=O)NN)cc3O)n[nH]c2C(F)(F)F)cc1 | n | n | 9.3µM | n | 9.3µM
CCOC(=O)N1CCN(C(=S)NC(=O)/C=C/c2ccc(C)cc2)CC1 | n | n | n | n | n
CCOc1ccc(S(=O)(=O)N(C)c2ccc(OCC(=O)NCCc3ccc(OC)cc3)cc2)cc1 | n | n | n | u | 3.29µM
O/N=C/c1cc2ccccc2n1Cc1ccccc1F | n | n | 2.62µM | n | n
O=C1CCC([N+](=O)[O-])C(c2ccc(Cl)c([N+](=O)[O-])c2)N1 (centres undefined) | n | n | n | n | u
CC(C)(CNC(=O)CCC1CCCC1)CNC(=O)CCC1CCCC1 | n | n | u | n | 10µM
CCc1nc2c(OCc3ccc(F)cc3)cccn2c1N(C)C(=O)CC(C)C | x | x | x | n | x
CCOCCC(=O)Nc1ncc(S(=O)(=O)c2ccc([N+](=O)[O-])cc2)s1 | x | x | x | n | x
CCOc1ccc(NC(=O)CN(C)C(=O)COc2cccc3c2OC(C)(C)C3)cc1OCC | x | x | 13µM | n | u
O=C(Nc1cccc(NC(=O)c2sc3ccccc3c2Cl)c1)c1ccco1 | 69 | 40 | n | u | u
CCC/C(O)=C1\C(=O)CCCC1=NCCc1c(C)[nH]c2ccccc12 | n | n | n | n | n
O=[N+]([O-])c1ccc(CN2CCN(c3ccc(Cl)cc3)CC2)o1 | n | n | n | n | n
Cc1ccc(-c2nn(C)c(=O)c3ccccc23)cc1CNC(=O)NC1CCCCC1 | n | n | n | n | n
COc1cccc(-c2nc(-c3cccs3)no2)c1 | 57 | 43 | n | n | n
Cc1ccccc1C(=O)O/N=C/c1c(N2CCOCC2)n(C)c2ccccc12 | n | n | 2.62µM | -98.8 | 2.33µM
COc1cc(NC(=O)CC(c2cccs2)N2Cc3ccccc3C2=O)cc(OC)c1OC (centres undefined) | x | x | x | n | x
Cc1cc(C)cc(NC(=S)Nc2ccccn2)c1 | + | n | n | n | u
CCCCC1(O)CC(C(F)(F)F)=NN1C(=O)COc1ccccc1 (centres undefined) | n | n | n | n | 0.12µM
Cc1nnc(SCC(=O)NNC(=O)c2ccc(Cl)cc2)s1 | n | n | n | n | n
O=C(Oc1ccc(/C=N/NC(=O)c2ccccn2)cc1)c1ccc(Br)cc1 | x | x | x | n | x
O=C(Nc1cccc(Cl)c1)C1C2CCC3C(CCC21)C3(Cl)Cl (centres undefined) | n | n | 9.28µM | n | u
COc1ccc(CCNC(=O)Cn2c(=O)n(-c3ccc(OC)c(OC)c3)c(=O)c3ccccc32)cc1OC | x | x | x | n | x
CCOc1cc(/C=N/NC(=O)COc2cccc(C)c2)ccc1OC(=O)c1cccs1 | n | n | n | n | n
CC(C)(C)C1CCc2nc(NC(=O)COc3ccccc3[N+](=O)[O-])sc2C1 (centres undefined) | x | x | x | -91 | x
SMILES | Shiga inhibitor | Cycloheximide cs | Pf growth 48h | HCMV inh | Pf growth 96h
CCc1ccccc1NC(=O)CN(C1CCCCC1)S(C)(=O)=O | x | n | n | u | n
Cc1cc(=O)[nH]c(SCn2nnc3ccccc3c2=O)n1 | n | n | x | n | n
CCOc1ccc(CNC(=O)C2CCN(S(=O)(=O)CC)CC2)cc1OC | n | n | n | n | n
CCc1ccc(OCc2ccc(C(=O)OC)o2)cc1 | 154 | 67 | n | n | n
c1ccc2c(c1)Oc1cccc3cccc-2c13 | 25 | 12 | n | n | n
Cc1oc(-c2ccc(Cl)cc2)nc1CS(=O)CC(=O)NCCCN1CCN(Cc2ccccc2)CC1 (centres undefined) | n | n | u | -93.4 | 9.28µM
CC(=O)Nc1ccc(NC(=O)c2ccc(-c3ccccc3Cl)o2)cc1 | x | x | n | n | n
Cc1cccc(OCC(=O)Nc2ccc3nc(Nc4cccc(C(F)(F)F)c4)cc(C)c3c2)c1 | x | x | x | n | x
C(=C\c1ccccc1)/CN1CCN(Cc2nc(Cc3ccccc3)no2)CC1 | n | n | u | n | u
CS(=O)(=O)c1ccc(C(=O)OCC(=O)N2CCOCC2)cc1[N+](=O)[O-] | x | x | x | -79.5 | x
CC(Sc1ccccc1)C(=O)NCC1COc2ccccc2O1 (centres undefined) | x | x | n | n | n
COc1ccc2nc(NNC(=O)C3COc4ccccc4O3)sc2c1 (centres undefined) | 55 | 13 | n | n | n
COc1ccc(NC(=O)CSc2nnc(C)s2)cc1S(=O)(=O)N1CCOCC1 | x | x | n | n | 10µM
Cc1cccn2c(=O)c3cc(C(=O)NCC4CCCO4)c(=N)n(Cc4cccnc4)c3nc12 (centres undefined) | n | n | u | n | n
CC(C)c1ccc(CNc2ncc(Br)cn2)cc1 | 32 | 17 | n | n | n
CCSc1nnc(-c2cccnc2)n1-c1ccc(C)c(Cl)c1 | n | n | x | n | 4.65µM
COc1cc(OC)c(C2N(c3cc(C)on3)C(=O)C3CCCN32)cc1OC (centres undefined) | n | n | n | n | 4.7µM
COc1ccc(/C=C/C(=O)Nc2cc(S(=O)(=O)N3CCOCC3)ccc2OC)cc1 | x | x | x | n | x
CCOCCCN(Cc1ccco1)C(=O)c1cc2c(=O)[nH]c3ccc(C)cc3c2s1 | n | n | x | -63! | n
COc1ccc(C(=O)NNC(=O)c2ccc3ccccc3c2O)cc1 | n | n | n | n | n
O=C(NCC1CCOCC1)C1CCC(=O)N(Cc2cccc(C(F)(F)F)c2)C1 (centres undefined) | n | n | n | n | u
COc1ccc(C(=O)Nn2c(SCC(=O)NCc3ccco3)nc3ccccc3c2=O)cc1 | n | n | n | -73 | n
N#CCC(CNc1ncc(C(F)(F)F)cc1Cl)OC(=O)c1cccc(C(F)(F)F)c1 (centres undefined) | n | n | u | n | 5.9µM
CN(C)c1ccc(C(=O)Nc2cccc(S(=O)(=O)N3CCCC3)c2)cc1 | x | x | n | n | u
O=C(NCCCCc1ccccc1)c1ccc(Br)cc1 | 56 | 38 | n | n | u
SMILES | Shiga inhibitor | Cycloheximide cs | Pf growth 48h | HCMV inh | Pf growth 96h
CCCN1C(=O)c2ccc(C(=O)NC3=NCCS3)cc2C1=O | n | 14.5 | n | n | n
CS(=O)(=O)N1N=C(c2cccs2)CC1c1ccco1 (centres undefined) | n | n | n | n | n
C/C(=N/NC(=O)c1cccs1)c1ccc(N2CCOCC2)cc1 | 70.0 | 51.3 | n | n | n
Fc1ccc(CSc2ncnc3scc(-c4ccccc4)c23)cc1 | n | n | u | n | u
COc1ccc(C)cc1NC(=O)CSc1nc(=O)n(Cc2ccccn2)c2c1CCC2 | x | x | x | n | x
CC(C)CN(C(=O)CCNC(=O)c1ccc(Cl)cc1)C1CCS(=O)(=O)C1 (centres undefined) | x | x | x | n | x
COc1ccccc1CNC(=O)Cc1c(C)c2cc3c(C)coc3c(C)c2oc1=O | x | x | x | n | x
C#CCOCCOCCOCCNc1nc(N2CCN(C(=O)CCCCCCCCCCNC(=O)[C@H](CO)n3cc(CCCSC)nn3)CC2)nc(N2CCN(C(=O)CCCCCCCCCCNC(=O)[C@@H]([C@H](C)O)n3cc(C)nn3)CC2)n1 | x | x | 0.29µM | x | 0.093µM
O=C(CN1CCN(Cc2ccccc2)CC1)Nc1ccc([N+](=O)[O-])cc1C(=O)Nc1ccccc1F | n | n | 10µM | n | u
CCOC(=O)N1CCN(CC(=O)Nc2ccc([N+](=O)[O-])cc2C(=O)Nc2ccccc2F)CC1 | n | n | 12µM | n | u
